Laboratory results published in PubChem BioAssay (Tox21).
“And” between values parts separate entries of the source, which are not always exact repeats. Equal values may be shown once. Records with an inconclusive call do not appear. Entries that show only a call come without a potency. Unmarked numbers belong to inactive results. The source made the active and inactive calls. Calls come from the whole dose curve; as a rule, active = well fitted cell-killing curve with a large enough effect in the repeat runs; inconclusive = weak or mixed curves, or effect the other way; inactive = flat fitted curve, though single readings scatter.

test: qHTS assay to identify small molecule antagonists of the androgen receptor (AR) signaling pathway using the MDA cell line - cell viability counter screen (AID 743041; note: nearly all actives have a fitted effect of over 45% in size); details: MDA-kb2 viability, CellTiter-Fluor, 16 h, cells co-treated with R1881 androgen agonist; series mostly up to 70.3 µM
Text: National Center for Advancing Translational Sciences [NCATS]
NIH Chemical Genomics Center [NCGC]
U.S. Environmental Protection Agency [EPA]
National Institutes of Environmental Health Sciences [NIEHS]
National Toxicology Program [NTP]
U.S. Food and Drug Administration [FDA]
Androgen receptor (AR), a nuclear hormone receptor, plays a critical role in AR-dependent prostate cancer and other androgen related diseases. Endocrine disrupting chemicals (EDCs) and their interactions with steroid hormone receptors like AR may cause disruption of normal endocrine function as well as interfere with metabolic homeostasis, reproduction, developmental and behavioral functions. To identify the compounds that inhibit AR signaling, MDA-kb2 AR-luc cell line (from ATCC, deposited by Wilson et al.) was used to screen the Tox21 10K compound library. MDA-kb2 AR-luc cell line is human breast carcinoma cell line that was stably transfected with a luciferase reporter gene under control of the MMTV promoter containing response elements for both androgen receptor (AR) and glucocorticoid receptor (GR). The cytotoxicity of the Tox21 compound library against the MDA-kb2 AR-luc cell line was tested in parallel by measuring the cell viability using CellTiter-Fluor assay (Promega, Madison, WI) in the same wells.
Tox21 Assay Protocol Summary:
MDA-kb2 AR-luc cells were dispensed at 3,000 cells/4 uL/well of culture medium into white wall/solid-bottom 1536-well plates using a Multidrop Combi (ThermoFisher Scientific, Waltham, MA) dispenser. After the assay plates were incubated at a 37C and 0% CO2 for 5 hr, 23 nL of compounds dissolved in DMSO, positive controls or DMSO only was transferred to the assay plate by a Pintool station (Kalypsys, San Diego, CA), followed by addition of 1 uL of agonist (R1881) in culture medium using a Bioraptr Flying Reagent Dispenser (FRD) workstation (Beckman Coulter, Indianapolis, IN, USA). The plates were incubated at a 37C and 0% CO2 for 16 h. After 15.5 h incubation, 1uL of CellTiter-Fluor reagent (Promega) was added using a Bioraptr FRD to each plate for measuring cytotoxicity. The fluorescence intensity was quantified on a ViewLux plate reader (PerkinElmer, Shelton, CT) following 30 min incubation at 37C and 0% CO2.
Potency is the fitted concentration of half-maximal effect.

Row | SMILES | Potency | viability change, negative = cytotoxic
1 | COc1cc(Cc2cnc(N)nc2N)cc(OC)c1OC | inactive | –
2 | CN(C)CCOCCN(C)C | inactive | –
3 | O=C(O)CCCC[C@@H]1SC[C@@H]2NC(=O)N[C@@H]21 | inactive | –
4 | CCCCCCCCCC | inactive | –
5 | CCCCC(CC)COC(=O)CS (stereo not given) | inactive | –
6 | CCN(CC)CCCC(C)Nc1ccnc2cc(Cl)ccc12 (stereo not given) | – | -15.9% [at 8.47 µM]
7 | CCCCCCCC(=O)OC | inactive | –
8 | Cc1cnc(C(=O)NCCc2ccc(S(=O)(=O)NC(=O)NC3CCCCC3)cc2)cn1 | inactive | –
9 | CC1CCC(C(C)C)C(O)C1 (stereo not given) | inactive | –
10 | N[C@@H](Cc1cc(I)c(Oc2cc(I)c(O)c(I)c2)c(I)c1)C(=O)O | inactive | –
11 | C=C(C)C(=O)OCCOCCOCCOC(=O)C(=C)C | inactive | –
12 | C=C(C)C(=O)O[C@H]1C[C@@H]2CC[C@@]1(C)C2(C)C | inactive | –
13 | c1ccc(OCCOc2ccccc2)cc1 | inactive | –
14 | OCCOCCN1CCN(C2=Nc3ccccc3Sc3ccccc32)CC1 | inactive | –
15 | CCC(O)OC(O)CC (stereo not given) | inactive | –
16 | CCCCCC(N)=O | inactive | –
17 | O=C(CC(C(=O)OC1CCCCC1)S(=O)(=O)O)OC1CCCCC1 (stereo not given) | inactive | –
18 | Nc1cc([N+](=O)[O-])ccc1O | 54.5 µM (active) and 60.8 µM (active) | –
19 | Oc1cccc2ccccc12 | inactive | –
20 | Nc1ccccc1[N+](=O)[O-] | inactive | –

Row | SMILES | Potency | viability change, negative = cytotoxic
21 | FC(F)(F)c1ccc(Cl)c(Cl)c1 | inactive | –
22 | CC(=O)CC(=O)Nc1ccccc1 | inactive | –
23 | Fc1ccc(Br)cc1 | inactive | –
24 | CN(C)CCCN | inactive | –
25 | CC1=CCC2CC1C2(C)C (stereo not given) | inactive | –
26 | CCCCOC(=O)COc1ccc(Cl)cc1Cl | inactive | –
27 | CCc1cccc(C)c1N | inactive | –
28 | COc1ccc(NC(C)=O)cc1N | inactive | –
29 | c1ccc2c(c1)ccc1ccccc12 | inactive | –
30 | c1c[nH]cn1 | inactive | –
31 | CCCCC(CC)COC(=O)CCCCC(=O)OCC(CC)CCCC (stereo not given) | inactive | –
32 | c1ccc2scnc2c1 | inactive | –
33 | CC(=O)Nc1cccc(O)c1 | inactive | –
34 | O=C1CCC(N2C(=O)c3ccccc3C2=O)C(=O)N1 (stereo not given) | inactive | –
35 | C=CCOC(=O)c1ccccc1C(=O)OCC=C | inactive | –
36 | C[C@H]1C[C@@H]2[C@H]([C@@H](O)C[C@@]3(C)[C@H]2CC[C@]3(O)C(=O)CO)[C@@]2(C)C=CC(=O)C=C12 | inactive | –
37 | CC(=O)c1ccccc1 | inactive | –
38 | ON=C1CCCCC1 | inactive | –
39 | Cc1cccnc1 | inactive | –
40 | CC(C)(C)[C@@H](O)[C@@H](Cc1ccc(Cl)cc1)n1cncn1 | inactive | –
